# Measurements: PubChem BioAssay (Tox21)
# Records with an inconclusive call do not appear. Values without a mark were called inactive. Calls come from the whole dose curve; as a rule, active = well fitted activation curve with a large enough effect in the signal ratio in the repeat runs, with a control signal flat (not every such curve was filed as active); inconclusive = weak or mixed curves; inactive = flat fitted curve, though single readings scatter; the % refers to the signal ratio.
# Assay: qHTS assay for small molecule activators of the heat shock response signaling pathway (AID 743210)
# Details: HeLa HSE-bla reporter, beta-lactamase ratio, 5 h; series mostly up to 62.6 µM; activation: at the top concentration
# Excerpt: U.S. Tox21 Program National Center for Advancing Translational Sciences [NCATS] NIH Chemical Genomics Center [NCGC] U.S. Environmental Protection Agency [EPA] National Institutes of Environmental Health Sciences [NIEHS] National Toxicology Program [NTP] U.S. Food and Drug Administration [FDA] Tox21 Assay Overview: Various chemicals, environmental and physiological stress conditions may lead to the activation of heat shock response/ unfolded protein response (HSR/UPR). There are three heat shock transcription factors (HSFs) (HSF-1, -2, and -4) mediating transcriptional regulation of the human HSR. To identify the compounds that activate HSR signaling, HSE-bla HeLa cell line (Invitrogen, Carlsbad, CA, USA) containing a beta-lactamase reporter gene under the control of the heat shock response elements was used to screen the Tox21 10K compound library.
# Tox21 Assay Protocol Summary: The CellSensor HSE-bla HeLa cells (Invitrogen, Carlsbad, CA, USA) were dispensed at 1500 cells/6uL/well into 1536-well black wall/clear bottom plates using a Multidrop combi (Thermo Fisher Scientific, Waltham, MA) dispenser. After the assay plates were incubated at 37 C and 5% CO2 overnight, 23 nL of compounds dissolved in DMSO, positive controls or DMSO only was transferred to the assay plate by a Pintool station (Kalypsys, San Diego, CA). The plates were incubated at 37 C for 5 h. After 1 uL of LiveBLAzerTM B/G FRET substrate was added using a Flying Reagent Dispenser (Beckman Coulter, Indianapolis, IN, USA), the plates were incubated at room temperature for 2.5 h, and fluorescence intensity was measured by an Envision plate reader (PerkinElmer, Shelton, CT).
# % is set by controls: 0 for no effect and ±100 for the full control effect.
row,Structure (SMILES),activation
1,CN(C)CCCO[C@@H]1[C@H]2OC(C)(C)O[C@H]2O[C@@H]1C(O)CO (stereo not given in full),-0.365%
2,Cc1ccccc1C(N)=O,0.107%
3,COC(=O)CCCCC(=O)O,-1.17%
4,CCC[C@@H]1C[C@@H](C(=O)N[C@@H]([C@H]2O[C@H](SC)[C@H](O)[C@@H](O)[C@H]2O)[C@@H](C)O)N(C)C1,-1.49%
5,C=CC(=O)OCC1CCCO1 (stereo not given),1.83%
6,CCC(=O)CC,0.0552%
7,COC(=O)c1cc(Cl)cc(Cl)c1,-1.21%
8,CCCCCCCCCCCCCCC(=O)NC(CO)CCCCCCCCCCCCCC (stereo not given),-1.18% [at 81.1 µM]
9,OC[C@@H](O)C(O)[C@@H](O)CO (stereo not given in full),-1.83% [at 81.1 µM]
10,NCCOCCN,-1.55%
11,OCCN1CCOCC1,-1.95%
12,N[C@@H](CSCCCO)C(=O)O,1.28% [at 29.1 µM]
13,O=C(Cl)c1ccccc1[N+](=O)[O-],1.01% [at 81.1 µM]
14,C=CCN1C[C@H](C(=O)N(CCCN(C)C)C(=O)NCC)C[C@@H]2c3cccc4[nH]cc(c34)C[C@H]21,0.3%
15,Fc1ccccc1,-0.281% [at 81.1 µM]
16,CC(=O)O[Si](C)(OC(C)=O)OC(C)=O,-3.15% [at 81.1 µM]
17,O=C(CCCCC(=O)Nc1c(I)cc(I)c(C(=O)O)c1I)Nc1c(I)cc(I)c(C(=O)O)c1I,0.0718%
18,CN1C[C@@H]2C[C@H]1CN2c1cc2c(cc1F)c(=O)c(C(=O)O)cn2C1CC1,7.23% [at 29.1 µM]
19,COc1cc(/C=C/C(N)=O)cc(OC)c1OC,0.0281%
20,CCCCOCCOC(=O)COc1ccc(Cl)cc1Cl,-1.71%

row,Structure (SMILES),activation
1,Cc1c(Cl)cccc1Cl,-0.0564%
2,OC1OCCOC1O (stereo not given),0.43%
3,C[C@@H](O)C(=O)O,0.0115% [at 81.1 µM]
4,Cn1c(=O)c2c(ncn2CCO)n(C)c1=O,-1.92%
5,CCCSSCCC,0.224%
6,Cc1cc(C)c(C(=O)O)c(C)c1,-1.43%
7,Cc1c(C(=O)c2c[nH]n(C)c2=O)ccc(S(C)(=O)=O)c1C1=NOCC1,0.36% [at 29.1 µM]
8,Cc1ccc(C(=O)O)cc1[N+](=O)[O-],-0.653%
9,OC[C@H]1O[C@@H](O[C@@H]2[C@@H](CO)O[C@](O)(CO)[C@H]2O)[C@H](O)[C@@H](O)[C@H]1O,-1.24%
10,O=C1CCCCO1,2.25%
11,CC(C)NC(=O)c1ccc(C=O)cc1,-0.0291%
12,COc1nc(N)nc2nc[nH]c12,0.831%
13,CC(=O)C(C)O (stereo not given),-0.0889%
14,CCCCCCCCCCCCCCCCCCOCCO,0.709% [at 29.1 µM]
15,CC(C)Nc1ccccc1,-0.52%
16,[O-][n+]1cccc(/C(Cl)=N/OC[C@@H](O)CN2CCCCC2)c1,0.223%
17,CCO[Si](CC)(OCC)OCC,-0.21%
18,CCC(C(=O)OCCN1CCOC(c2ccccc2)C1C)c1ccccc1 (stereo not given),-0.492%
19,O=S(=O)(O)c1ccc2c(N=Nc3ccc(S(=O)(=O)O)c4ccccc34)c(O)c(S(=O)(=O)O)cc2c1,-0.859% [at 5.95 µM]
20,NCC1(Cc2noc(=O)[nH]2)CCCCC1,0.0507%
